# Pf growth 96h – P. falciparum growth inhibition at 96 hours; P. falciparum luciferase reporter growth, 96 h; Potency, µM (series often up to 28.7 µM), for the others: at the top dose activity change, negative = inhibition, most hits filed as inhibitors; 320,000 compounds, 6.9% hits; AID 504834; also: potency is read from the fitted curve at half-maximal effect; % is scaled to controls: 0 for no effect and ±100 for the full control effect
#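 Compounds incubated with erythrocytes infected by luciferase-expressing P. falciparum (2% hematocrit, 0.05% parasitemia final) for 96 hours, 37 C in 5% CO2. Growth inhibition scored as decreased luciferase luminescence.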
# Sm TGR inh – blocks Schistosoma mansoni thioredoxin glutathione reductase; Q962Y6; Potency, µM (series often up to 114 µM), inactives show top-dose activity change, negative = inhibition, actives largely listed as inhibitors; purified TGR, DTNB reduction, TNB absorbance 405 nm; 360,000 compounds, 3% hits; also: potency is read from the fitted curve at half-maximal effect; % is scaled to controls: 0 for no effect and ±100 for the full control effect; nearly all actives have a fitted effect of over 60% in size
#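 TGR 20 nM + NADPH 100 uM (dispensed conc.), cpd preinc 15 min RT; start with NADPH (500 uM addition) then DTNB (15 mM addition). Kinetic TNB absorbance, 405 nm filter. Four-parameter Hill fit across titration.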
# HCV inh – HCV inhibition | Huh7.5.1 HCVcc-Cre infection, luciferase reporter, 44 h | Potency, µM (highest dose often 41.8 µM), inactives show at the highest dose activity change, negative = inhibition, most hits filed as inhibitors | 340,000 compounds, 3.4% hits | AID 651820; also: potency is read from the fitted curve at half-maximal effect; % is scaled to controls: 0 for no effect and ±100 for the full control effect
#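 Whole-lifecycle infectious HCVcc-Cre system; cells 1,000/well, compound then virus (~0.5 moi) added 4 h after plating, 44 h culture. Luciferase read 15 sec following 15 min substrate incubation, room temp.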
# Pf growth 48h – P. falciparum growth inhibition at 48 hours (one generation) | P. falciparum luciferase growth in erythrocytes, 48 h | Potency, µM (titrated, usually from 28.7 µM), without a hit: at the top dose activity change, negative = inhibition, actives largely listed as inhibitors | AID 504832 | 310,000 compounds, 5.9% hits; also: potency is read from the fitted curve at half-maximal effect; % is scaled to controls: 0 for no effect and ±100 for the full control effect
#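 A one-generation exposure of luciferase-tagged malaria parasites in RPMI 1640/Albumax erythrocyte culture, 37 C and 5% CO2. Inhibition is inferred from decreased luminescence after adding detection reagent.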
# SARS PLP yeast – blocks SARS-CoV papain-like protease in a yeast assay; S. cerevisiae expressing SARS-CoV PLpro, growth rescue; Potency, µM (titrated, usually from 32.9 µM), without a hit: at the highest dose activity, positive = growth rescue, most hits filed as activators; 330,000 compounds, 0.19% hits; calls by dose curve; also: potency is read from the fitted curve at half-maximal effect; 0% is about no effect; nearly all actives have a fitted effect of over 55% in size
# HCMV antiviral – blocks human cytomegalovirus replication | HFF cells, HCMV-luciferase reporter, 72 h; hits give low values | activity change, negative = inhibition, % at 57.5 µM | 410,000 compounds, 4.5% hits; in the data active = activity change below about -60%; inconclusive = no clear call, values can overlap the other calls; inactive = above about -39%; also: % is scaled to controls: 0 for no effect and ±100 for the full control effect
#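 Steps: HFFs plated, 16 h 37C; compounds added; HCMV-luciferase added to MOI 1 PFU/cell; 72 h 37C; OneGlo reagent, 5 min room temperature; luminescence read, normalized to controls.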
# An asterisk follows results filed as active; i = inactive; ? = inconclusive; / = no result given; [ ] = another dose, or the depositor's remark. A selection: hits, their analogues and other compounds. The true share with any hit is near 15%. Unless noted, calls follow the shape of the dose curve; as a rule, active = well fitted curve in the direction sought with a large enough effect; inconclusive = small, poorly fitted or top-dose-only effect, or another doubt; inactive = no such curve, though single readings can be large; an effect the other way counts as inactive or inconclusive.
SMILES,Pf growth 96h,Sm TGR inh,HCV inh,Pf growth 48h,SARS PLP yeast,HCMV antiviral
Cc1cc(OC(C)C(=O)NCc2cccnc2)c2c(C)c(C)c(=O)oc2c1 (centres undefined),-1%,2%,4%,?,-2%,-30
Cn1c(Cc2ccc(Cl)cc2)nnc1SCC(=O)NC1CC1,33%,4%,26%,9%,1%,25
C=C[C@]1(C)C[C@@H](OC(=O)CSCCN(CC)CC)[C@]2(C)C(C)CC[C@]3(CCC(=O)[C@H]32)[C@@H](C)[C@@H]1O (some centres undefined),2.1µM*,0%,?,13µM*,/,114
O=C(Nc1nc(-c2cccs2)cs1)c1ccc(S(=O)(=O)N2CCCCC2)cc1,-7%,7%,18µM*,?,-4%,-67*
COCCNc1c2c(nc3ccccc13)CCC2,9.3µM*,4%,?,?,-7%,-10
O=[N+]([O-])c1ccc(C=CC=Cc2ccccc2)cc1,/,/,/,/,/,38
Cc1ccc(Nc2nc(-c3ccc(C)cc3)c(CC(=O)O)s2)cc1,0%,?,7%,17%,-3%,50
O=C1CSC(c2ccccc2[N+](=O)[O-])N1c1cccc(F)c1 (centres undefined),2.3µM*,-8%,8%,-8%,0%,45
COc1ccc(/C=C/C(=O)NC(=S)NNC(=O)c2cc(OC)c(OC)c(OC)c2)cc1,?,7%,-28%,15µM*,1%,-8
Cc1[nH]nc(-c2ccc(O)cc2O)c1Oc1ccccc1,61%,8%,?,9%,19%,-20
Cn1c(=O)c2c(ncn2CC(=O)OCC(=O)Nc2ccc(F)cc2F)n(C)c1=O,19%,4%,5%,-11%,3%,0
COCCOc1cc(NCc2ccccc2)c2ncn(C(C)C)c2c1,/,/,?,/,3%,-5
COCC(=O)Nc1cc(C)cn(Cc2ccccc2Cl)c1=O,0.083µM*,42%,-8%,0%,2%,9
O=[N+]([O-])c1ccc(CN2CCCCCC2)cc1,?,0%,-3%,0%,7%,13
C=C(C)COc1ccc(-c2ncncc2Oc2ccc(OC)cc2)c(O)c1,/,-1%,-28%,3.7µM*,-14%,0
Cc1cccc(N(Cc2cc3ccccc3[nH]c2=O)S(=O)(=O)c2ccccc2)c1,10µM*,6%,28%,15µM*,-2%,?
O=C(NCc1ccc2c(c1)OCO2)Nc1ccc([N+](=O)[O-])cc1,?,-5%,?,?,1%,-61*
O=C(N/N=C/C(Cl)=C/c1ccccc1)c1ccccc1F,?,8%,-3%,-35%,-7%,6
O=C(/C=C/Nc1ccc(Cc2ccc(N/C=C/C(=O)C(F)(F)F)cc2)cc1)C(F)(F)F,-29%,-9%,-15%,6%,1%,33
COc1ccc(CCNC(=O)CS(=O)Cc2nc(-c3ccccc3F)oc2C)cc1OC (centres undefined),0%,?,-12%,6%,-3%,-4
CCN(C(=O)CSc1nc2ccccc2c2nc(CCn3c(C)nc4ccccc43)nn12)c1cccc(C)c1,/,10%,/,/,/,13
c1ccc(-c2ccc(-c3nc(-c4ccncc4)no3)cc2)cc1,-27%,9%[11.4 µM],-24%,/,10%,-72*
CC(C)n1ncc2c(C(=O)NCCOc3ccccc3F)cc(C3CC3)nc21,/,/,?,/,-7%,?
CCOc1ccc(N(CC(=O)NCCSCc2ccco2)S(=O)(=O)c2ccc(C)cc2)cc1,8.3µM*,?,-12%,?,4%,-12
COc1ccc(C2=CCCCCC2)cc1OC,/,/,/,/,/,-4
SMILES,Pf growth 96h,Sm TGR inh,HCV inh,Pf growth 48h,SARS PLP yeast,HCMV antiviral
Nc1c(-c2cccc([N+](=O)[O-])c2)nc2ccccn12,0%,-1%,6%,142%,-25%,59
Cc1ccc(S(=O)(=O)N(CCCO)CC(O)CON=C2c3ccccc3-c3ccccc32)cc1 (centres undefined),9.3µM*,3%,10µM*,?,-31%,31
Cc1cc([N+](=O)[O-])ccc1NC(=O)COc1nsnc1N1CCOCC1,-26%,-2%,?,1.9µM*,2%,104
COc1ccc(Cl)cc1NC(=O)CSc1cn(CC(=O)N2CCCCC2)c2ccccc12,/,8%,/,/,/,-72*
Cc1ccc(CCNC(=O)c2cc(S(=O)(=O)N3CCOCC3)cn2C)cc1,-9%,-2%,-16%,5%,1%,-17
CN(C)N1C(N)=C(C#N)C(c2ccc(Cl)cc2)C2=C1CCCC2=O (centres undefined),0.74µM*,-6%,-14%,-6%,1%,12
Cc1csc2nc(-c3ccc(NS(=O)(=O)c4cc(F)ccc4F)cc3)cn12,/,3%,/,/,/,-22
CC(=O)c1ccc(S(=O)(=O)NCC(=O)Nc2nc3ccccc3[nH]2)cc1,?,-2%,15%,-12%,-9%,13
Cc1ccc(NC(=O)c2ccc(NC(=O)N3CCSc4nc(C)cc(C)c43)cc2)c(Cl)c1,/,-2%,/,/,/,0
COCOc1cc(O)c2c(=O)c(OCOC)c(-c3ccc(OCOC)c(OCOC)c3)oc2c1,/,/,-39%,/,/,-71*
COc1ccc(OC)c(-c2nc(C(=O)NCC3CCCO3)cc3c2[nH]c2ccccc23)c1 (centres undefined),?,-14%,10µM*,?,-26%,23
C=CCc1ccccc1OCC(O)CNC(C)C (centres undefined),?,25µM*,?,13µM*,0%,-9
COc1cc(C(=O)NNC(=S)NC(=O)c2ccccc2C)cc(OC)c1OC,-1%,21%,?,-4%,7%,24
Cc1ccc(S(=O)(=O)NCCNC(=O)c2cc(OCC(F)(F)F)ccc2OCC(F)(F)F)cc1,?,18%,-3%,?,5%,14
CC(C)(C)n1ncc2c(=O)n(CC(=O)N3CCCc4ccccc43)cnc21,1.9µM*,?,7%,-2%,-1%,-9
COC(=O)c1ccc(S(=O)(=O)N2CCc3ccccc32)cc1,9.3µM*,10%,-15%,2%,-5%,-15
CCOc1ccc(NC(=O)Nc2cccn(Cc3ccccc3)c2=O)cc1,?,/,10µM*,-15%,-2%,-84*
COc1ccc(Br)c2c1-c1nc(NC(=O)c3ccccc3F)sc1C2,/,-16%,/,/,/,-15
CCOc1ccc(N2C(=O)C(c3nnnn3C(C)(C)C)N(Cc3ccc(OC)c(OC)c3)C2=O)cc1 (centres undefined),/,/,/,/,/,-6
Cc1cc(C)c(NC(=O)CN2C(=O)NC3(CCCCC3)C2=O)c(Cl)c1,13µM*,0%,8%,0%,2%,-13
